# The sample as a whole holds a higher share of hits than the screen did.
# 14-3-3 PPI – 14-3-3 gamma protein interaction modulation; P61981; FP, 14-3-3gamma / TMR-pS259-Raf peptide binding; inhibition, % at 40 µM; 160,000 tested, 0.19% active; in the data active = inhibition above about 30%
# Target sequence (P61981 whole entry, looked up): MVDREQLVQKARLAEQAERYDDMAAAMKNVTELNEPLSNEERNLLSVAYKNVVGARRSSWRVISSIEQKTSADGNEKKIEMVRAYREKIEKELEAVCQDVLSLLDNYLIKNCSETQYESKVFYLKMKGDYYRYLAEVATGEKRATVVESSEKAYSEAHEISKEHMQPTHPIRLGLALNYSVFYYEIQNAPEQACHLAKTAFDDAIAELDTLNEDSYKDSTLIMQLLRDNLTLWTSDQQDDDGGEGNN
# Hits are given with their value; n = inactive; + = active, no number.
SMILES,14-3-3 PPI
Cc1cccc(CCN=c2c([N+](=O)[O-])nn(-c3ccccc3)n2O)c1,n
O=C1c2cccc3c(O)ccc(c23)C(=O)N1c1ccc(Cl)cc1,96
CC(N)C(=O)N1CCOCCOCCN(C(=O)C(C)N)CCOCCOCC1 (centres undefined),+
COc1ccc(-c2n[nH]c3c2C(c2ccc(OC)cc2)N(c2ccc(Br)cc2)C3=O)cc1 (centres undefined),n
CCN1/C(=C/c2ccc3cc(OC)ccc3[n+]2CC)Sc2ccc(C)cc21,42
O=C(Nc1ccccc1C(=O)O)c1ccc(Cl)c([N+](=O)[O-])c1,n
CCCOc1ccc(/C(O)=C2/C(=O)C(=O)N(CCN(C)C)C2c2ccc(O)c(OC)c2)cc1 (centres undefined),n
COc1ccccc1NC(=O)C1=C(C)NC2=C(C(=O)CC(c3ccc(OC)c(OC)c3)C2)C1c1cccs1 (centres undefined),n
C=CCNc1ccc2c3c(cccc13)C(=O)N(C)C2=O,n
O=C(OCCN1CCCCC1)c1ccccc1F,n
Cc1ccc(F)c(NC(=O)C2CC(=O)N(c3ccc(C)c(C)c3)C2)c1 (centres undefined),n
CCC(=O)N1c2ccc(S(=O)(=O)NCC3COc4ccccc4O3)cc2CC1C (centres undefined),n
CCOC(=O)Cc1ccc(N(Cc2ccc(Cl)cc2)S(=O)(=O)c2ccc3c(c2)OCCO3)cc1,n
Cc1ccc(NS(=O)(=O)c2cc(Br)cc3c2N(C(=O)C2CC2)CC3)c(C)c1,n
COc1ccc(Cl)cc1C(=O)Nc1sc2c(c1C#N)CCC2,n
CC(=O)c1c2c3c(cccc3n(C)c1=O)C(=O)c1ccccc1-2,32
COc1ccc(S(=O)(=O)CCC(=O)N2CC=C(c3ccccc3)CC2)cc1,n
CCSc1nc2sc3c(c2c(=O)n1C1CCCCC1)CC(C(C)C)OC3 (centres undefined),n
CCOc1ccc(C2Nc3ccccc3-c3nnc(SCC)nc3O2)cc1 (centres undefined),n
Cn1c(=O)cc2c3c(c(N4CCOCC4)ccc31)C(=O)c1ccccc1-2,33
O=C(NCc1ccncc1)C(=O)Nc1ccc(Br)cc1,n
COc1ccc2cc3cc(C(=O)N4CCCC4)oc3nc2c1,n
CCOc1ccc(NC(=O)c2cc(-c3cccs3)nc3ccccc23)cc1,n
C=Cc1c(C)c2cc3[nH]c(cc4nc(cc5nc(cc1[nH]2)C(C)=C5CCC(=O)O)C(CCC(=O)O)=C4C)c(C)c3C=C,+
O=C(CN1N=C(c2ccccc2)CCC1=O)N1CCCCC1,n
SMILES,14-3-3 PPI
CCOc1ccc(N(C)S(=O)(=O)c2ccc3[nH]cc(C(=O)NCc4ccccc4)c(=O)c3c2)cc1,n
Cc1ccccc1NC(=O)CN(C)S(=O)(=O)c1ccc(Br)s1,n
Cc1ccc(-c2nc3ccccc3c(=O)n2CC(=O)C(C)(C)C)cc1,n
NCCNc1ccc2c3c(cccc13)C(=O)N(c1ccc(Cl)cc1)C2=O,63
C=CCOc1ccc(C2Nc3ccc(Br)cc3-c3nnc(SC)nc3O2)cc1 (centres undefined),n
CC(=O)Nc1ccc(N=Cc2nc(-c3ccc(C)cc3)oc2O)cc1,n
CCOc1ccc(-c2n[nH]c3c2C(c2ccccc2)N(c2ccc(Br)cc2)C3=O)cc1 (centres undefined),134
COc1ccccc1C1Nc2ccc(C(=O)O)cc2C2C=CCC21 (centres undefined),n
Cc1nc(Cl)c(C(=O)O)c(C)c1[N+](=O)[O-],n
COC(=O)C1C(=O)C2=C(CC1C)NC(C)=C(C(=O)OC(C)C)C2c1cc(OC)c(OC)cc1OC (centres undefined),n
Cn1c(=O)c(N)c2c3c(cccc31)C(=O)c1ccccc1-2,109
Cc1ccc2cc3cc(C(=O)N4CCC(N5CCCCC5)CC4)oc3nc2c1,n
CCCSc1nnc2c(n1)OC(C1CC=C(C)CC1C)Nc1ccccc1-2 (centres undefined),n
C1COCCOCCN(CCOCCOCCN2CCOCCOCCOCCOCC2)CCOCCO1,n
COc1ccc2c(c1N)C(=O)c1ccccc1C2=O,n
CC1CCN(C(=O)c2c[nH]c3ccc(S(=O)(=O)N4CCCCC4c4cccnc4)cc3c2=O)CC1 (centres undefined),n
CN1CCOCCOCCOCCN(C)CCOCC1,n
COc1ccc(/C(O)=C2/C(=O)C(=O)N(CCCN(C)C)C2c2ccc(Cl)cc2)cc1OC (centres undefined),n
O=C1c2ccccc2C(=O)N1c1ccc(Cl)cc1,n
COc1ccc(-n2c(=O)c3c(C)c(C)sc3n(Cc3ccccc3F)c2=O)c(OC)c1,n
Cc1ccc(NC(=O)CCn2c(=S)oc3ccccc32)c(O)c1,n
O=C(O)c1c[nH]c2ccc(S(=O)(=O)N3CCCCC3c3cccnc3)cc2c1=O (centres undefined),57
O=C(O)c1cccc(NC2=C(N3CCCC3)C(=O)c3ccccc3C2=O)c1,n
COC(=O)c1c(Cl)nc(Cl)c([N+](=O)[O-])c1Cl,56
CSc1ccccc1N=Cc1nc(-c2ccccc2)oc1O,n
CS(=O)(=O)Nc1ccc(C2=NN(S(C)(=O)=O)C(c3ccc(F)cc3)C2)cc1 (centres undefined),n
